AMA1 RON2 block = qHTS for Inhibitors of AMA1-RON; Towards Development of Antimalarial Drug Lead: Primary Screen; Plasmodium falciparum AMA1 (3D7) - RON2 peptide interaction; AlphaScreen AMA1-biotinylated RON2 peptide binding; Potency, µM (top dose mostly 58.2 µM), for the others: at the top dose activity change, negative = inhibition, actives largely listed as inhibitors; 0.2% of 360,000 active;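 note: 0% = vehicle wells and -100% = peptide control; nearly all actives have a fitted effect of over 45% in size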
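AMA1 (3D7) with his tag at 25 nM final met compounds first, then biotinylated RON2 peptide at 25 nM; detection used donor plus acceptor beads, 10 µg/mL apiece, read by AlphaScreen after 30 min at room temperature.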
Pf growth 96h = Primary qHTS for delayed death inhibitors of the malarial parasite plastid, 96 hour incubation. P. falciparum luciferase reporter growth, 96 h. Potency, µM (titrated, usually from 28.7 µM), inactives show top-dose activity change, negative = inhibition, actives largely listed as inhibitors. AID 504834, 2011. 6.9% of 320,000 active; note: % is set by controls: 0 for no effect and ±100 for the full control effect
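P. falciparum expressing integrated firefly luciferase grown in erythrocytes (2% hematocrit, 0.05% parasitemia final) with compounds for 96 hours at 37 C, 5% CO2. Growth inhibition read as loss of luminescence after adding luciferase detection reagent.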
Pf growth 48h = Primary qHTS for delayed death inhibitors of the malarial parasite plastid, 48 hour incubation; P. falciparum luciferase growth in erythrocytes, 48 h; AID 504832, 2011; Potency, µM (titrated, usually from 28.7 µM), without a hit: at the top dose activity change, negative = inhibition, usual class: inhibitors; 5.9% of 310,000 active; note: % is set by controls: 0 for no effect and ±100 for the full control effect
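A one-generation exposure of luciferase-tagged malaria parasites in RPMI 1640/Albumax erythrocyte culture, 37 C and 5% CO2. Inhibition is inferred from decreased luminescence after adding detection reagent.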
SARS PLP yeast = qHTS of Yeast-based Assay for SARS-CoV PLP; S. cerevisiae expressing SARS-CoV PLpro, growth rescue; 0.19% of 330,000 active; Potency, µM (series often up to 32.9 µM), inactives show at the top dose activity, positive = growth rescue, actives largely listed as activators; AID 485353, 2010; calls by dose curve; note: 0% is about no effect; nearly all actives have a fitted effect of over 55% in size
* = called active by the depositor; ? = inconclusive; nt = no result shown; [ ] = remark or other dose. Hits are enriched below; roughly 9.4% of the tested compounds scored in any of these assays. Unless noted, calls come from the whole dose curve; as a rule, active = well fitted curve in the direction sought with a large enough effect; inconclusive = small, poorly fitted or top-dose-only effect, or another doubt; inactive = no such curve, though single readings can be large; an effect the other way counts as inactive or inconclusive. Potency is the fitted concentration of half-maximal effect.

SMILES	AMA1 RON2 block	Pf growth 96h	Pf growth 48h	SARS PLP yeast
COc1ccc(C2=CC(=O)OC(C)(c3ccccc3)O2)cc1 (stereo not given)	-2%	96%	12µM*	13%
COc1ccc(NC(C)=O)cc1NC(=O)c1cccc(S(=O)(=O)N2CCc3ccccc32)c1	-13%	?	13µM*	-2%
CC1=CC(C)(C)N(C(=O)c2ccc(F)cc2)c2cc3c(cc21)OCO3	?	-18%	12µM*	-32%
COc1ccccc1NS(=O)(=O)c1cc([N+](=O)[O-])ccc1N/N=C/c1c(C)[nH]c2ccccc12	0%	nt	10µM*	-3%
CNC(=O)CSc1nnnn1-c1cc(C)ccc1C	-3%	3%	-9%	2%
O=C(Cn1c(=O)c2c(ncn2C2CCCC2)n(Cc2ccccc2)c1=O)N1CCc2ccccc21	2%	37%	5.9µM*	-2%
O=NN1CCN(c2ccncc2S(=O)(=O)N2CCCCC2)CC1	-1%	-22%	-6%	5%
COC(=O)c1cccc(NC(=O)c2cccc(-n3cnnn3)c2)c1	11%	nt	nt	nt
COc1cc2c(cc1OC)CN(Cc1cc(=O)n3cc(C)ccc3n1)CC2	10%	-85%	-24%	-4%
CC(=O)c1ccc(N(CC(=O)NCCc2ccccc2)C(=O)c2csnn2)cc1	0%	9.3µM*	?	5%
O=C1COc2ccc(S(=O)(=O)CCC(=O)N3CCN(c4cccc(C(F)(F)F)c4)CC3)cc2N1	-8%	?	-10%	0%
CC(=O)C1C(c2ccc(F)cc2)NC(=O)NC1(O)C(F)(F)F (stereo not given)	-12%	?	18%	2%
Cc1cc(C(=O)OCC(=O)N2CC(=O)Nc3ccccc32)c(C)n1-c1ccccc1	-5%	?	?	11%
O=c1cc(NCCO)c2ccccc2o1	9%	34%	nt	-4%
CCCC(=O)NCc1ccccc1Cl	-7%	26%	-3%	0%
CC(C)CCC(C)NC(=O)Cc1ccc(S(=O)(=O)N2CCOCC2)s1 (stereo not given)	-4%	-9%	?	0%
CN(c1ccccc1)S(=O)(=O)c1cccc(C(=O)Nc2cccc(C(=O)NC3CC3)c2)c1	15%	6.6µM*	5.2µM*	-1%
CCN1C(=O)[C@H]2[C@@H](c3ccc(-c4ccc(Cl)c(Cl)c4)c(OC)c3)N[C@@](Cc3ccccc3)(C(=O)OC)[C@H]2C1=O	-6%	3.7µM*	2.9µM*	-6%
Cc1ccc([C@@H]2[C@@H]3C(=O)N(C)C(=O)[C@@H]3[C@]3(Cc4ccccc4)C(=O)N(Cc4ccccn4)CC(=O)N23)o1	6%	?	47%	-2%
O=C(CCCCCN1C(=O)C2C3C=CC(C3)C2C1=O)Nc1nccs1 (stereo not given)	-5%	2.3µM*	nt	?
C=CCc1c(C)c(C#N)c2nc3ccccc3n2c1NCCN(C)C	0%	?	?	-17%
COC(=O)C1=C(c2ccc(OC(F)(F)F)cc2)C[C@@H]2CC[C@H]1N2C(=O)NCCOc1ccc(OC)cc1	-20%	5.9µM*	?	6%
CC(C(=O)N1CCCC1)c1ccc([N+](=O)[O-])cc1 (stereo not given)	3%	15µM*	6%	24%
Cc1c(C)[n+](=O)c(-c2cccs2)c(C)n1[O-]	7%	nt	-6%	-13%
Cc1ccc(OC(=O)Nc2ccccc2)cc1	6%	68%	10µM*	-1%
SMILES	AMA1 RON2 block	Pf growth 96h	Pf growth 48h	SARS PLP yeast
CC(C)Oc1ccc(S(=O)(=O)N2CCCCC2)cc1NC(=O)C1CSC2(C)CCC(=O)N12 (stereo not given)	-2%	?	12µM*	2%
COc1cc(C=NNC(=O)C(=O)Nc2cccc(Cl)c2)cc(OC)c1O	4%	nt	nt	nt
CCCCN(C(=O)c1ccco1)c1nnc(-c2cc(OC)c(OC)c(OC)c2)s1	-16%	nt	1.9µM*	3%
CCCCCCSc1ccc([C@H]2N[C@@](Cc3ccccc3)(C(=O)OC)[C@H]3C(=O)N(C)C(=O)[C@@H]23)cc1OC	0%	2.3µM*	3.3µM*	-2%
CC(C)NC(=O)NC(=O)COC(=O)C1CCCN1C(=O)c1cccs1 (stereo not given)	5%	10%	nt	6%
COc1ccc(CN=Cc2c(O)[nH]c3ccccc23)cc1	-11%	1%	31%	-2%
Cc1cc(NCCOCCO)n2c(nc3ccccc32)c1C#N	2%	1.9µM*	?	1%
CC(=O)NCCC(=O)N(Cc1ccccc1)c1nc2c(C)cccc2s1	-7%	?	7.4µM*	-3%
COC(=O)Cc1ccc(NC(=O)c2ccc3c(c2)C(=O)N(CC2CCCO2)C3=O)cc1 (stereo not given)	12%	?	12%	-3%
c1coc(CNc2ncnc3sc4c(c23)CCCCC4)c1	-7%	-12%	-1%	-7%
CC1=C/C(=C(\c2cc(C)c(O)c(Br)c2)c2ccccc2S(=O)(=O)O)C=C(Br)C1=O	?	10µM*	?	-12%
CCOc1ccc(NC(=O)COc2cccc3c2CCN(Cc2cccnc2)C3=O)cc1	-11%	?	12µM*	5%
Cc1ccc(CN(Cc2cc3cc(C)ccc3[nH]c2=O)C(=O)N2CCOCC2)cc1	0%	?	6.6µM*	-3%
c1ccc(OCCSc2nc3ccccc3[nH]2)cc1	0%	7.4µM*	?	-69%
Cc1ccccc1C(=O)Nc1sc(C)c(C)c1C(=O)c1ccccc1	-29%	?	?	-22%
Cc1[nH]c2ccccc2c1/C=N/Nc1ccc([N+](=O)[O-])cc1	-27%	-5%	?	-57%
COc1ccc(/C=C(/CC(=O)Nc2ccccc2)c2nc3ccccc3s2)cc1	13%	?	-25%	14%
Cc1[nH]c2ccccc2c1C1=CCNCC1	0%	-31%	3.3µM*	2%
O=C(Nc1ccccc1)N1CCn2c1nc1ccccc12	7%	6%	0%	-3%
O=C(c1cccc2ccccc12)C1CCCN(C2CCC2)C1 (stereo not given)	-25%	?	-1%	-2%
O=C(Nc1cccs1)Nc1ccc(Br)cc1F	-11%	12µM*	?	-77%
O=C(NCCC1CCCCN1S(=O)(=O)c1ccccc1)C(=O)NCc1ccccc1 (stereo not given)	-21%	17µM*	-21%	3%
Cc1csc(N/N=C\c2cccnc2)n1	27%	19%	-10%	-2%
CC(C)Oc1ccc(CN=C(N)N=C(N)N)cc1Cl	68%	?	12µM*	9%
CC(=O)Nc1ccc(S(=O)(=O)Oc2cccc(N3C(=O)C4CCCCC4C3=O)c2)cc1 (stereo not given)	-9%	89%	13µM*	4%
CC(=O)c1cccc(N(CC(=O)NCCc2ccccc2)C(=O)c2csnn2)c1	-1%	-8%	7%	11%
COc1cc(C(=O)N(CCN(C)C)CC2CCCN(Cc3ccccc3F)C2)ccc1C (stereo not given)	-12%	-17%	10µM*	4%
CSC[C@H](NC(=O)COc1cc2c(c3oc(=O)cc(C)c13)CCC(C)(C)O2)C(=O)O	-2%	-4%	1%	-1%

From PubChem BioAssay
